Experimental data from PubChem BioAssay (NCATS).
Calls of active or inactive are those of the source. Calls come from the whole dose curve; as a rule, active = well fitted curve in the direction sought with a large enough effect; inconclusive = small, poorly fitted or top-dose-only effect, or another doubt; inactive = no such curve, though single readings can be large or run the other way.

Target: Alpha-galactosidase (Coffea arabica) (UniProt Q42656)
Assay: Counterscreen for Glucocerebrosidase Inhibitors: qHTS Assay for Coffee Bean alpha-Galactosidase at pH 4.5 (AID 957)
Settings: purified coffee bean alpha-galactosidase, fluorogenic substrate; series mostly up to 76.9 µM
In short: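 Green coffee bean enzyme (2 nM final) was incubated with compounds (0.7 nM to 77 uM) and 4-methylumbelliferyl alpha-D-galactopyranoside (80 uM final) in 50 mM citric acid, 0.005% Tween-20, pH 4.5, 20 min at room temperature; AC50 from Hill fits.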

Alpha-galactosidase (Coffea arabica), sequence (Q42656 whole entry, looked up): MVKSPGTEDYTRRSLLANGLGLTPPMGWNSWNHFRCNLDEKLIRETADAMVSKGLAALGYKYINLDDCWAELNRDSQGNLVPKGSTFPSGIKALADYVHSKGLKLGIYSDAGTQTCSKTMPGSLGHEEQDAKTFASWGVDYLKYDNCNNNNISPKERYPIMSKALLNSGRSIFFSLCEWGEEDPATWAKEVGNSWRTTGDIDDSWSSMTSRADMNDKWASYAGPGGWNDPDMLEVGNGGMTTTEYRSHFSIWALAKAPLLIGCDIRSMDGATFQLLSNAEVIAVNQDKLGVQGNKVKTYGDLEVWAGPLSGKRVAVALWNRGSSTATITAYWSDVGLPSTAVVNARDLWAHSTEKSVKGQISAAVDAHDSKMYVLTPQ

SMILES | outcome
CC(=O)NCCc1c[nH]c2ccccc12 | inactive
CC#C[C@]1(O)CC[C@H]2[C@@H]3CCC4=CC(=O)CCC4=C3[C@H](c3ccc(N(C)C)cc3)C[C@@]21C | inactive
Clc1cnc(Oc2ccc(Oc3ncc(Cl)cc3Cl)cc2)c(Cl)c1 | inactive
CCN(CC)CCNC(=O)c1ccc(NC(C)=O)cc1 | inactive
CN[C@@H]1C[C@@H](c2ccc(Cl)c(Cl)c2)c2ccccc21 | inactive
c1ccc2sc(C3(N4CCCCC4)CCCCC3)cc2c1 | inactive
CCCN(CCC)[C@@H]1CCc2ccc(O)cc2C1 | inactive
Cc1nccc2c1[nH]c1ccccc12 | inactive
C[C@]12N[C@H](Cc3ccccc31)c1ccccc12 | inactive
NC(=NCCC[C@H](N)C(=O)O)N[N+](=O)[O-] | inactive
NC(N)=NOCCC(N)C(=O)O (stereo not drawn) | inactive
O=C(O)Cc1cnc[nH]1 | inactive
S=C(NC1CCCCC1)N1CCC(c2cnc[nH]2)CC1 | inactive
